Most compounds without a hit are left out; they make up all but 19% or so of the library.
BCR signal inh: blocks chronic active B-cell receptor signaling; ABC-DLBCL IkBa-CBG/CBR reporter, luminescence ratio, 4 h; Potency, µM (titrated, usually from 46.1 µM), without a hit: at the highest dose activity change, negative = inhibition, usual class: inhibitors; 340,000 tested, 0.05% active; AID 493014; active = well fitted inhibition curve with a large enough effect in the signal ratio, with a control signal flat, not every such curve was filed as active; inconclusive = small, poorly fitted or top-dose-only effect, or effect the other way, or a change in a side signal; the % refers to the signal ratio;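 note: potency is the fitted concentration of half-maximal effect; plate controls were basal doxycycline-induced cells for no effect and cells given 10 µM MG132 for full effect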
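TMD8 human ABC-DLBCL cells with doxycycline-inducible IκBα–green luciferase fusion and unfused red luciferase, in 0.5% FBS medium; compounds up to 46 uM, 4 h at 37C. Green/red luminescence ratio, filter-overlap corrected, fitted to concentration-response curves.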
DT40 TDP1 CPT: DT40-hTDP1 cell growth loss with CPT | chicken DT40 Tdp1-/-;hTDP1 cells + 20 nM CPT, ATP luminescence, 48 h | Potency, µM (series often up to 46.2 µM), without a hit: at the highest dose activity change, negative = growth inhibition, hits mostly inhibitors | 420,000 tested, 12% active; note: potency is the fitted concentration of half-maximal effect; % is set by controls: 0 for no effect and ±100 for the full control effect; nearly all actives have a fitted effect of over 55% in size
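Chicken DT40 Tdp1-/- cells stably complemented with human TDP1 were seeded at 400 cells/well in medium containing 20 nM camptothecin, exposed to pin-transferred compounds, and grown at 37 °C for at least 48 hr. Viability was read as ATP luminescence.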
SW480 rerep: induces DNA re-replication in SW480 colon adenocarcinoma cells | SW480 DNA re-replication, Hoechst DNA content imaging, 48 h | Potency, µM (top dose mostly 46.1 µM), inactives show at the top dose re-replication activation, most hits filed as activators | 340,000 tested, 1.8% active | AID 624297; note: potency is the fitted concentration of half-maximal effect; % of control where 0% means no effect; nearly all actives have a fitted effect of over 55% in size
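Cells (250 per well) received 23 nL compound or DMSO by pin tool and were kept 48 hr at 37 C, 5% CO2. Nuclei were then stained with Hoechst for 40 min and scanned for DNA content.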
MCF10A rereplic: DNA re-replication induction in MCF 10a cells; MCF 10A DNA re-replication, Hoechst nuclear intensity, 48 h; 350,000 tested, 2.9% active; Potency, µM (series often up to 46.1 µM), for inactives: at the top dose activity, positive = re-replication, hits mostly activators; note: potency is the fitted concentration of half-maximal effect; % of control where 0% means no effect; nearly all actives have a fitted effect of over 50% in size
IL-1B inflam inh: inflammasome signaling inhibition, IL-1 beta readout; AID 743279; 360,000 tested, 4.7% active; THP-1 LPS/ATP IL-1B secretion, AlphaLISA, 16 h; hits give low values; activity change, % at 57.5 µM; in the data active = activity change below about -50%; inconclusive = mostly about -30% to -49%; note: % is set by controls: 0 for no effect and ±100 for the full control effect
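THP-1 cells pretreated 1 hr with compounds (up to 57.5 uM final), then stimulated with LPS (250 ng/mL final) plus ATP (1.25 mM final); secreted IL-1B measured by AlphaLISA after 16 hr, decreased signal indicating inhibition.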
DT40 TDP1 no CPT: qHTS for Inhibitors of human tyrosyl-DNA phosphodiesterase 1 (TDP1): qHTS in cells in absence of CPT | DT40 Tdp1-/- hTDP1 cells, no CPT, ATP luminescence, 48 h | Potency, µM (highest dose often 46.2 µM), without a hit: top-dose activity change, negative = growth inhibition, usual class: inhibitors | 420,000 tested, 15% active; note: potency is the fitted concentration of half-maximal effect; % is set by controls: 0 for no effect and ±100 for the full control effect; nearly all actives have a fitted effect of over 55% in size
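Stably hTDP1-transfected Tdp1-null chicken DT40 cells were treated with library compounds minus camptothecin and grown for at least 48 hr at 37 °C, after which cellular ATP was quantified by luminescence.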
Numbers without * were called inactive; [ ] = dose if it differs, or a comment. Unless noted, calls come from the whole dose curve; as a rule, active = well fitted curve in the direction sought with a large enough effect; inconclusive = small, poorly fitted or top-dose-only effect, or another doubt; inactive = no such curve, though single readings can be large; an effect the other way counts as inactive or inconclusive.

How did Nn1c(SCC(=O)Nc2ccc(N3CCOCC3)cc2)nnc1-c1cccc(F)c1 do in these assays?
BCR signal inh: inconclusive; DT40 TDP1 CPT: -5%; SW480 rerep: -5%; MCF10A rereplic: 0%; IL-1B inflam inh: 8; DT40 TDP1 no CPT: 3%

How did Cc1cccn2c(=O)c3cc(C(=O)NCc4cccnc4)c(=N)n(CC4CCCO4)c3nc12 (configuration not stated) do in these assays?
BCR signal inh: 6%; DT40 TDP1 CPT: 9%; SW480 rerep: inconclusive; MCF10A rereplic: 2.3µM*; IL-1B inflam inh: 1; DT40 TDP1 no CPT: inconclusive

What do the screens show for `Cc1ccc(-n2[nH]c(C)c(C=Nc3ccc4[nH]c(=O)[nH]c4c3)c2=O)cc1`?
BCR signal inh: 3%; DT40 TDP1 CPT: 16µM*; SW480 rerep: inconclusive; MCF10A rereplic: inconclusive; IL-1B inflam inh: -28; DT40 TDP1 no CPT: 16µM*

Results for Cc1cccc(C)c1-n1nnnc1C1c2ccccc2C(=O)N1C1CC1 (configuration not stated) ?
DT40 TDP1 CPT: 8%; IL-1B inflam inh: 3; DT40 TDP1 no CPT: -3%

What do the screens show for `CC(C)c1cccc(C(C)C)c1NC(=O)CN(C)C1CCS(=O)(=O)C1` (configuration not stated)?
BCR signal inh: -1%; DT40 TDP1 CPT: -12%; SW480 rerep: -6%; MCF10A rereplic: -4%; IL-1B inflam inh: 0; DT40 TDP1 no CPT: 0%

How did CC1(C(=O)NCc2ccccc2)Cc2c(-c3cccc(C(N)=O)c3)ccnc2O1 (configuration not stated) do in these assays?
DT40 TDP1 CPT: 3.3µM*; IL-1B inflam inh: 38; DT40 TDP1 no CPT: 2.3µM*

What do the screens show for `COc1ccccc1OCCNc1nc2c(c(=O)n(C)c(=O)n2C)n1C`?
BCR signal inh: 20%; DT40 TDP1 CPT: 29µM*; SW480 rerep: inconclusive; MCF10A rereplic: inconclusive; IL-1B inflam inh: 28; DT40 TDP1 no CPT: 18µM*

How did CCCC(=O)N1CCCC(c2cc(C(=O)NCc3ccc(F)cc3)no2)C1 (configuration not stated) do in these assays?
DT40 TDP1 CPT: -3%; IL-1B inflam inh: -1; DT40 TDP1 no CPT: -26%

What do the screens show for `Cc1cccc(OCCCCc2c(C)n[nH]c2C)c1C`?
BCR signal inh: -10%; DT40 TDP1 CPT: 12µM*; SW480 rerep: -4%; MCF10A rereplic: inconclusive; IL-1B inflam inh: -10; DT40 TDP1 no CPT: inconclusive

What do the screens show for `CCc1ccc(C2c3[nH]c4ccccc4c3CCN2C(=O)c2cc[n+]([O-])cc2)cc1` (configuration not stated)?
BCR signal inh: inconclusive; DT40 TDP1 CPT: 26µM*; SW480 rerep: inconclusive; MCF10A rereplic: inconclusive; IL-1B inflam inh: 13; DT40 TDP1 no CPT: 16µM*

Results for S=C(Nc1ccc(Oc2ccccc2)cc1)NC1CCCC1 ?
BCR signal inh: -22%; DT40 TDP1 CPT: -1%; SW480 rerep: 0%; MCF10A rereplic: inconclusive; IL-1B inflam inh: -11; DT40 TDP1 no CPT: inconclusive

Results for O=C(Cc1ccc(F)cc1)OCC(=O)c1cc2ccccc2o1 ?
BCR signal inh: 1%; DT40 TDP1 CPT: -10%; SW480 rerep: -3%[9.22 µM]; MCF10A rereplic: -5%; IL-1B inflam inh: 25; DT40 TDP1 no CPT: -15%

What do the screens show for `CC(C)(C)OC(=O)N1CCC(c2c(C(=O)N3CCN(c4ccccn4)CC3)cnn2-c2cccc(F)c2)CC1`?
DT40 TDP1 CPT: 18µM*; DT40 TDP1 no CPT: 16µM*

Results for Cc1cc(NC(=O)c2cccc(Br)c2)n[nH]1 ?
BCR signal inh: inconclusive; DT40 TDP1 CPT: 1%; SW480 rerep: 3%; MCF10A rereplic: -4%; IL-1B inflam inh: -2; DT40 TDP1 no CPT: -11%

Screens as filed in PubChem BioAssay.
